# Data from PubChem BioAssay AID1159580 (chemical genetic matrix, 2015).
# “And” between values parts separate entries of the source, which are not always exact repeats. Equal entries are not always repeated. In all, about 5,500 compounds went through this assay and about 2,000 (36%) were called active. Inconclusive results (about 18%) are left out. Some of the results follow. Values without a mark were called inactive. Rule as the data show it: active = normalized growth mostly below about 0.91 (no sharp cut-off); inconclusive = no clear call, values can overlap the other calls; inactive = mostly above about 0.92.
# Experiment: chemical genetic growth profiling, strain panel (AID 1159580);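 also: tested at 20 µM; growth read once vehicle control cultures reached saturation at 30 °C; 1 = growth at the plate median or of vehicle wells; lower values mean less growth of the strain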
# Conditions: S. cerevisiae deletion strains, growth OD
smiles,measurement,setting,value
C[C@H]1O[C@@H](O[C@H]2[C@@H](O)C[C@H](O[C@H]3[C@@H](O)C[C@H](O[C@H]4CC[C@]5(C)C6CC[C@]7(C)[C@@H](C8=CC(=O)OC8)CC[C@]7(O)C6CC[C@@H]5C4)O[C@@H]3C)O[C@@H]2C)C[C@H](O)[C@@H]1O (some centres not stated),normalized growth,"locus YAL021C, strain ccr4, hits give low values",0.984
same,normalized growth,"locus YAL026C, strain drs2, hits give low values",0.965
same,normalized growth,"locus YAL030W, strain snc1, hits give low values",0.964
same,normalized growth,"locus YBL061C, strain skt5, hits give low values",0.975
same,normalized growth,"locus YBR009C, strain hhf1, hits give low values",0.968
same,normalized growth,"locus YBR021W, strain FUR4, hits give low values",0.968
same,normalized growth,"locus YBR023C, strain chs3, hits give low values",0.957
same,normalized growth,"locus YBR171W, strain sec66, hits give low values",0.98
same,normalized growth,"locus YBR229C, strain ROT2, hits give low values",0.982
same,normalized growth,"locus YBR231C, strain swc5, hits give low values",0.979
same,normalized growth,"locus YBR279W, strain paf1, hits give low values",0.967
same,normalized growth,"locus YCL011C, strain gbp2, hits give low values",0.951
same,normalized growth,"locus YCL016C, strain dcc1, hits give low values",0.921
same,normalized growth,"locus YCL029C, strain bik1, hits give low values",0.976
same,normalized growth,"locus YCL061C, strain MRC1, hits give low values",1.01
same,normalized growth,"locus YCL069W, strain vba3, hits give low values",0.969
same,normalized growth,"locus YCR088W, strain abp1, hits give low values",0.99
same,normalized growth,"locus YDL005C, strain med2, hits give low values",1.01
same,normalized growth,"locus YDL035C, strain GPR1, hits give low values",1.03
same,normalized growth,"locus YDL040C, strain nat1, hits give low values",0.975
same,normalized growth,"locus YDL074C, strain BRE1, hits give low values",0.982
same,normalized growth,"locus YDL101C, strain DUN1, hits give low values",0.987
same,normalized growth,"locus YDL134C, strain PPH21, hits give low values",1.02
same,normalized growth,"locus YDL185W, strain tfp1, hits give low values",1
same,normalized growth,"locus YDL192W, strain arf1, hits give low values",1
same,normalized growth,"locus YDR001C, strain nth1, hits give low values",0.968
same,normalized growth,"locus YDR069C, strain doa4, hits give low values",1.02
same,normalized growth,"locus YDR101C, strain arx1, hits give low values",1.01
same,normalized growth,"locus YDR137W, strain rgp1, hits give low values",0.976
same,normalized growth,"locus YDR159W, strain sac3, hits give low values",0.948
same,normalized growth,"locus YDR162C, strain NBP2, hits give low values",1.01
same,normalized growth,"locus YDR195W, strain ref2",1.03
same,normalized growth,"locus YDR297W, strain sur2, hits give low values",0.986
same,normalized growth,"locus YDR318W, strain mcm21, hits give low values",0.989
same,normalized growth,"locus YDR334W, strain swr1, hits give low values",0.983
same,normalized growth,"locus YDR335W, strain msn5, hits give low values",0.984
same,normalized growth,"locus YDR388W, hits give low values",0.986
same,normalized growth,"locus YDR392W, strain spt3, hits give low values",0.931
same,normalized growth,"locus YDR502C, strain sam2, hits give low values",0.993
same,normalized growth,"locus YEL003W, strain gim4, hits give low values",0.989
same,normalized growth,"locus YEL037C, strain rad23, hits give low values",0.976
same,normalized growth,"locus YEL061C, strain CIN8 (second series), hits give low values",0.971
same,normalized growth,"locus YEL061C, strain CIN8, hits give low values",0.999
same,normalized growth,"locus YER015W, strain faa2, hits give low values",0.977
same,normalized growth,"locus YER016W, strain bim1, hits give low values",0.98
same,normalized growth,"locus YER110C, hits give low values",0.989
same,normalized growth,"locus YER111C, strain swi4, hits give low values",0.969
same,normalized growth,"locus YER155C, strain BEM2 (second series), hits give low values",1.03
same,normalized growth,"locus YER155C, strain BEM2, hits give low values",0.988
same,normalized growth,"locus YER167W, strain BCK2, hits give low values",1
same,normalized growth,"locus YFR010W, strain ubp6, hits give low values",1
same,normalized growth,"locus YGL078C, strain dbp3, hits give low values",0.983
same,normalized growth,"locus YGL086W, strain mad1, hits give low values",1.02
same,normalized growth,"locus YGL167C, strain pmr1, hits give low values",1
same,normalized growth,"locus YGL173C, strain kem1, hits give low values",0.972
same,normalized growth,"locus YGL227W, strain vid30, hits give low values",0.989
same,normalized growth,"locus YGL240W, strain doc1, hits give low values",1.05
same,normalized growth,"locus YGL248W, strain PDE1, hits give low values",0.959
same,normalized growth,"locus YGL253W, strain hxk2, hits give low values",0.761 (active)
same,normalized growth,"locus YGR135W, strain pre9, hits give low values",0.965
same,normalized growth,"locus YGR252W, strain gcn5, hits give low values",0.967
same,normalized growth,"locus YHR013C, strain ard1, hits give low values",0.984
same,normalized growth,"locus YHR027C, strain rpn1, hits give low values",0.996
same,normalized growth,"locus YHR030C, strain SLT2, hits give low values",1 and 1.02
same,normalized growth,"locus YHR079C, strain IRE1 (second series), hits give low values",0.982
same,normalized growth,"locus YHR079C, strain IRE1, hits give low values",1.03
same,normalized growth,"locus YHR094C, strain hxt1, hits give low values",0.978
same,normalized growth,"locus YHR129C, strain ARP1, hits give low values",1
same,normalized growth,"locus YHR142W, strain chs7, hits give low values",0.926
same,normalized growth,"locus YHR200W, strain rpn10, hits give low values",0.999
same,normalized growth,"locus YIL066C, strain RNR3, hits give low values",0.993
same,normalized growth,"locus YIL073C, strain SPO22, hits give low values",0.936
same,normalized growth,"locus YIL125W, strain kgd1, hits give low values",0.985
same,normalized growth,"locus YIR030C, strain dcg1, hits give low values",0.976
same,normalized growth,"locus YJL092W, strain hpr5, hits give low values",0.981
same,normalized growth,"locus YJL095W, strain BCK1 (second series), hits give low values",0.991
same,normalized growth,"locus YJL095W, strain BCK1, hits give low values",0.953 and 1.05
same,normalized growth,"locus YJL115W, strain asf1, hits give low values",0.965
same,normalized growth,"locus YJL129C, strain trk1, hits give low values",0.988
same,normalized growth,"locus YJL134W, strain LCB3, hits give low values",0.995
same,normalized growth,"locus YJL154C, strain vps35, hits give low values",0.979
same,normalized growth,"locus YJL164C, strain tpk1, hits give low values",0.962
same,normalized growth,"locus YJL166W, strain qcr8, hits give low values",1.03
same,normalized growth,"locus YJL168C, strain set2, hits give low values",0.981
same,normalized growth,"locus YJL187C, strain SWE1 (second series), hits give low values",0.974
same,normalized growth,"locus YJR043C, strain POL32, hits give low values",1.04
same,normalized growth,"locus YJR066W, strain TOR1, hits give low values",0.958
same,normalized growth,"locus YKL009W, strain mrt4, hits give low values",0.978
same,normalized growth,"locus YKL068W, hits give low values",0.989
same,normalized growth,"locus YKL085W, strain MDH1 (second series), hits give low values",0.963
same,normalized growth,"locus YKL085W, strain MDH1, hits give low values",0.963
same,normalized growth,"locus YKL160W, strain elf1, hits give low values",0.985
same,normalized growth,"locus YKR001C, strain vps1, hits give low values",0.976
same,normalized growth,"locus YKR026C, strain gcn3, hits give low values",0.977
same,normalized growth,"locus YKR091W, strain srl3, hits give low values",0.967
same,normalized growth,"locus YLL001W, strain dnm1, hits give low values",0.989
same,normalized growth,"locus YLL026W, hits give low values",0.977
same,normalized growth,"locus YLL041C, strain sdh2, hits give low values",0.981
same,normalized growth,"locus YLR027C, strain aat2, hits give low values",0.979
same,normalized growth,"locus YLR039C, strain RIC1, hits give low values",0.999
same,normalized growth,"locus YLR058C, strain SHM2, hits give low values",0.978
same,normalized growth,"locus YLR102C, strain apc9, hits give low values",0.979
same,normalized growth,"locus YLR113W, strain HOG1, hits give low values",1.03
same,normalized growth,"locus YLR221C, strain rsa3, hits give low values",0.954
same,normalized growth,"locus YLR258W, strain gsy2, hits give low values",0.96
same,normalized growth,"locus YLR262C, strain YPT6 (second series), hits give low values",0.997
same,normalized growth,"locus YLR262C, strain YPT6, hits give low values",0.992
same,normalized growth,"locus YLR268W, strain sec22, hits give low values",0.988
same,normalized growth,"locus YLR320W, strain mms22, hits give low values",0.928
same,normalized growth,"locus YLR330W, strain CHS5, hits give low values",1
same,normalized growth,"locus YLR342W, strain FKS1 (second series), hits give low values",1.04
same,normalized growth,"locus YLR342W, strain FKS1, hits give low values",1
same,normalized growth,"locus YLR357W, strain rsc2, hits give low values",1.07
same,normalized growth,"locus YLR370C, strain arc18, hits give low values",0.956
same,normalized growth,"locus YLR371W, strain rom2, hits give low values",0.98
same,normalized growth,"locus YLR384C, strain iki3, hits give low values",0.954
same,normalized growth,"locus YLR418C, strain cdc73, hits give low values",0.928
same,normalized growth,"locus YML016C, strain PPZ1, hits give low values",1
same,normalized growth,"locus YML032C, strain rad52, hits give low values",0.996
same,normalized growth,"locus YML120C, strain ndi1, hits give low values",0.992
same,normalized growth,"locus YML124C, strain tub3, hits give low values",0.975
same,normalized growth,"locus YMR058W, strain fet3, hits give low values",1
same,normalized growth,"locus YMR078C, strain ctf18, hits give low values",0.967
same,normalized growth,"locus YMR125W, strain sto1, hits give low values",0.997
same,normalized growth,"locus YMR129W, hits give low values",0.973
same,normalized growth,"locus YMR205C, strain PFK2, hits give low values",0.924
same,normalized growth,"locus YMR223W, strain ubp8, hits give low values",0.966
same,normalized growth,"locus YMR231W, strain pep5, hits give low values",0.992
same,normalized growth,"locus YMR307W, strain GAS1, hits give low values",1.1
same,normalized growth,"locus YNL067W, strain RPL9B, hits give low values",0.981
same,normalized growth,"locus YNL071W, strain lat1, hits give low values",0.979
same,normalized growth,"locus YNL153C, strain GIM3, hits give low values",0.983
same,normalized growth,"locus YNL183C, strain NPR1, hits give low values",0.984
same,normalized growth,"locus YNL209W, strain ssb2, hits give low values",0.977
same,normalized growth,"locus YNL233W, strain BNI4, hits give low values",0.977
same,normalized growth,"locus YNL248C, strain rpa49, hits give low values",0.979
same,normalized growth,"locus YNL250W, strain rad50, hits give low values",0.997
same,normalized growth,"locus YNL271C, strain bni1, hits give low values",0.973
same,normalized growth,"locus YNL298W, strain CLA4, hits give low values",0.984
same,normalized growth,"locus YNL307C, strain MCK1, hits give low values",0.978
same,normalized growth,"locus YNL322C, strain KRE1 (second series), hits give low values",0.972
same,normalized growth,"locus YNR049C, strain mso1, hits give low values",0.977
same,normalized growth,"locus YNR052C, strain pop2, hits give low values",0.999
same,normalized growth,"locus YOL006C, strain TOP1, hits give low values",0.896
same,normalized growth,"locus YOL012C, strain htz1",0.968
same,normalized growth,"locus YOL147C, strain pex11, hits give low values",0.984
same,normalized growth,"locus YOR001W, strain rrp6, hits give low values",1.03
same,normalized growth,"locus YOR061W, strain CKA2, hits give low values",0.994
same,normalized growth,"locus YOR069W, strain VPS5, hits give low values",0.994
same,normalized growth,"locus YOR070C, strain gyp1, hits give low values",0.968
same,normalized growth,"locus YOR080W, strain dia2, hits give low values",0.982
same,normalized growth,"locus YOR083W, strain WHI5, hits give low values",0.967
same,normalized growth,"locus YOR106W, strain vam3, hits give low values",1
same,normalized growth,"locus YOR136W, strain idh2, hits give low values",0.985
same,normalized growth,"locus YOR144C, strain elg1, hits give low values",0.985
same,normalized growth,"locus YOR184W, strain ser1, hits give low values",0.963
same,normalized growth,"locus YOR231W, strain MKK1, hits give low values",1.01
same,normalized growth,"locus YOR265W, strain rbl2, hits give low values",0.988
same,normalized growth,"locus YOR270C, strain vph1, hits give low values",0.89
same,normalized growth,"locus YOR290C, strain snf2, hits give low values",0.944
same,normalized growth,"locus YOR316C, strain cot1, hits give low values",0.977
same,normalized growth,"locus YPL051W, strain arl3, hits give low values",1.01
same,normalized growth,"locus YPL078C, strain atp4, hits give low values",1.02
same,normalized growth,"locus YPL106C, strain sse1, hits give low values",0.989
same,normalized growth,"locus YPL240C, strain hsp82, hits give low values",0.999
same,normalized growth,"locus YPL241C, strain CIN2, hits give low values",1
same,normalized growth,"locus YPL256C, strain CLN2, hits give low values",1.02
same,normalized growth,"locus YPR119W, strain clb2, hits give low values",0.981
same,normalized growth,"locus YPR141C, strain kar3, hits give low values",0.953
same,normalized growth,"locus YPR163C, strain tif3, hits give low values",0.981
same,normalized growth,"locus YPR167C, strain met16, hits give low values",0.989
same,normalized growth,"strain wtn01, hits give low values",1
